Our source for the Potency and activity (max response) values is PubChem BioAssay (NCATS).

Each structure is given as a SMILES string. “And” between values parts separate entries of the source, which are not always exact repeats. Identical values can stand only once. Results filed as inconclusive are left out. A number with no mark means an inactive call. The source made the active and inactive calls. Calls follow the shape of the dose curve; as a rule, active = well fitted curve in the direction sought with a large enough effect; inconclusive = small, poorly fitted or top-dose-only effect, or another doubt; inactive = no such curve, though single readings can be large; an effect the other way counts as inactive or inconclusive.

Assay [1] deals with Cytochrome P450 3A7 (Homo sapiens) (UniProt P24462). Description: Cytochrome P450 family 3 subfamily A member 7 (CYP3A7) small molecule antagonists: luciferase biochemical qHTS assay (AID 1963596). Also: % is scaled to controls: 0 for no effect and ±100 for the full control effect; nearly all actives have a fitted effect of over 40% in size. In a few lines: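 Recombinant CYP3A7 P450-Glo luminescent assay: enzyme-proluciferin substrate mix preincubated with compound 10 min at room temperature, reaction started with NADPH regeneration system for 1 h. Luciferin detected by luminescence; ketoconazole as positive control.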
(In qHTS, concentration-response curves come from the screen itself.)

The nature of assay [2]: Viability qHTS for spleen associated tyrosine kinase inhibitor (SYKi) drug resistant MV4-11 cells (AID 1963824). Also: nearly all actives have a fitted effect of over 35% in size. Also: potency is read from the fitted curve at half-maximal effect. In a few lines:
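SYK inhibitor-resistant MV4-11 AML cells, 500 per well, added to predispensed compounds and incubated 72 hr at 37 C, 5% CO2. Viability measured by CellTiter-Glo luminescence after 10 min at room temperature.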

The nature of assay [3]: Cellular viability qHTS for adrenocortical cancer (ACC) cell line SW-13 (AID 1963989). Also: nearly all actives have a fitted effect of over 65% in size. Also: potency is read from the fitted curve at half-maximal effect.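 As to activity (max response): cells grown in serum-free medium with ITS supplement; % is scaled to controls: 0 for no effect and ±100 for the full control effect.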 As to conditions: SW-13 ACC cells viability, CellTiter-Glo, 48 h; activity (max response): active compounds read low. In outline:
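Luminescent ATP read-out (CellTiter-Glo, 20 min at room temperature) measured metabolically competent SW-13 cells after 48 h compound treatment. Final concentrations spanned up to 46 uM; bortezomib served as positive control.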

Assay [4] in a line: Cellular viability qHTS for adrenocortical cancer (ACC) cell line NCI-H295R (AID 1963990). Also: nearly all actives have a fitted effect of over 60% in size. Also: potency is read from the fitted curve at half-maximal effect. In a few lines:
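IC50 and maximal efficacy derive from four-parameter logistic modelling of titration curves, with reads scaled between DMSO-only wells (0%) and doxorubicin hydrochloride (100% inhibition). Compounds spanned up to 46 uM over 48 h.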

Assay [5] is described as follows: Quantitative highthroughput screen to assess conditional lethalithy of NOMO1 cells grown in RPMI1640 with untreated serum (RPMI+s) (AID 1963876).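 Also: 100% = DMSO wells and 0% = empty wells without cells; nearly all actives have a fitted effect of over 35% in size.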 In outline: (§1)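 Each medium arm—HPLM with 10% dialyzed FBS, or RPMI1640 with 5 mM glucose and 10% untreated or dialyzed FBS—was screened against an 11-point, 3-fold compound titration for 48 h at 37 °C, with CellTiter-Glo luminescence as endpoint.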

Assay [6] is described as follows: Quantitative highthroughput screen to assess conditional lethalithy of NOMO1 cells grown in RPMI1640 with dialyzed fetal bovine serum (RPMI+ds) (AID 1963877).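 Also: series mostly up to about 46 µM; 100% = DMSO control wells and 0% = empty wells; nearly all actives have a fitted effect of over 30% in size.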 In outline: as §1
Assay [7] can be described thus: Quantitative highthroughput screen to assess conditional lethalithy of NOMO1 cells grown in Human Plasma-Like Medium with dialyzed fetal bovine serum (HPLM+ds) (AID 1963878).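 Also: 100% = DMSO wells and 0% = empty wells on each plate; nearly all actives have a fitted effect of over 35% in size.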 In outline:
as §1

Assay [8] can be described thus: Quantitative highthroughput screen to assess conditional lethalithy of P12 Ichikawa cells grown in Human Plasma-Like Medium with dialyzed fetal bovine serum (HPLM+ds) (AID 1963879). Also: series mostly up to about 46 µM; nearly all actives have a fitted effect of over 35% in size. The following applies: Potency: viability. In a few lines: as §1
Assay [9] in a line: Quantitative highthroughput screen to assess conditional lethalithy of P12 Ichikawa cells grown in RPMI1640 with dialyzed fetal bovine serum (RPMI+ds) (AID 1963880). The following applies: Potency: P12-Ichikawa viability. In outline: as §1
A short description of assay [10]: Quantitative highthroughput screen to assess conditional lethalithy of P12 Ichikawa cells grown in RPMI1640 with untreated serum (RPMI+s) (AID 1963881). As to conditions: Potency: viability. In a few lines: as §1
A short description of assay [11]: Quantitative highthroughput screen to assess conditional lethalithy of SEM cells grown in Human Plasma-Like Medium with dialyzed fetal bovine serum (HPLM+ds) (AID 1963882). In a few lines: as §1
A short description of assay [12]: Quantitative highthroughput screen to assess conditional lethalithy of SEM cells grown in RPMI1640 with unreated serum (RPMI+s) (AID 1963883). In a few lines: as §1
Assay [13] is described as follows: Quantitative highthroughput screen to assess conditional lethalithy of SEM cells grown in RPMI1640 with dialyzed fetal bovine serum (RPMI+ds) (AID 1963884). In a few lines:
as §1

Sequence of Cytochrome P450 3A7 (Homo sapiens) (P24462 whole entry, looked up): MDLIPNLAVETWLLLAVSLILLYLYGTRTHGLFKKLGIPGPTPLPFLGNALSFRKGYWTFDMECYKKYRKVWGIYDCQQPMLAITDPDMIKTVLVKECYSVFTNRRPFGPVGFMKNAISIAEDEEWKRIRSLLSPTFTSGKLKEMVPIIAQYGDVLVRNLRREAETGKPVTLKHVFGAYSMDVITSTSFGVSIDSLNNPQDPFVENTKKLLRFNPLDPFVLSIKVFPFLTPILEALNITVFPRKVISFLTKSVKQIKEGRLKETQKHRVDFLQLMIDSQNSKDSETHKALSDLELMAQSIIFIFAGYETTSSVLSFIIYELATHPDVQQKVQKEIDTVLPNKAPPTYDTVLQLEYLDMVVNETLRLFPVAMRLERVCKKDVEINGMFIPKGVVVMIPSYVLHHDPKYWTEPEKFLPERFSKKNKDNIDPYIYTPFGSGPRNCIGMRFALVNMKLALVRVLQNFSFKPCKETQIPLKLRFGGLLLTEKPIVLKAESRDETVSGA

In the case of `CCCCCCCC/C=C\CCCCCCCCN`, the Potency result in assay [1], in [2] and in assay [4] was “inactive” each time. Moreover, the activity (max response) in assay [3] was 7.78%.

Take `O=C(O)c1ccc(OCCN2CCCCC2)cc1`: the Potency entry in assay [1], in [2] and in assay [4] was “inactive” throughout.

For `C[C@@H]1CCO[C@H]2Cn3cc(C(=O)NCc4ccc(F)cc4F)c(=O)c(O)c3C(=O)N12`, the Potency result in assay [1], in [5], in assay [6], in [7], in assay [8] and in assay [9] was “inactive” each time. Also, the Potency result in [10], in assay [11], in assay [12] and in assay [13] was “inactive” each time.

As for `C[C@H]1CN(C[C@H](Cc2ccccc2)C(=O)NCC(=O)O)CC[C@@]1(C)c1cccc(O)c1`, the Potency entry in assay [1], in assay [2] and in assay [4] was “inactive” in each case.

Consider `CC(=O)OC[C@H]1O[C@@H](OC(C)=O)[C@H](OC(C)=O)[C@@H]1OC(C)=O`, for which the Potency result in [1], in assay [2] and in assay [4] was “inactive” each time. Besides, the activity (max response) in assay [3] is 10.4%.

For `C[C@H]1O[C@@H](O[C@H]2CC[C@@]3(C)[C@H](CC[C@@H]4[C@@H]3C[C@@H](O)[C@]3(C)[C@@H](C5=CC(=O)OC5)CC[C@]43O)C2)C[C@H](O)[C@@H]1O[C@H]1C[C@H](O)[C@H](O[C@H]2C[C@H](O)[C@H](O[C@@H]3O[C@H](CO)[C@@H](O)[C@H](O)[C@H]3O)[C@@H](C)O2)[C@@H](C)O1`, the Potency entry in assay [1] was “inactive”. For the same molecule, the Potency was 0.133 µM (active) in assay [2], 0.082 µM (active) in assay [3] and 164 nM (active) in assay [4].

In the case of `CC(=O)N1C[C@H](O)C[C@H]1C(=O)O`, the Potency result in assay [1], in [2] and in [4] was “inactive” throughout. In assay [3], the activity (max response) was 0.891%.

With `COc1ccc(C(Cl)=C(c2ccc(OC)cc2)c2ccc(OC)cc2)cc1`, the Potency entry in assay [1], in assay [2] and in [4] was “inactive” throughout.

For `CN(C)CC[C@@H](c1ccc(Br)cc1)c1ccccn1`, the Potency result in assay [1], in [2] and in [4] was “inactive” each time. In addition, in assay [3], the activity (max response) was 2.25%.

With `CN(C)CCOC(=O)COc1ccc(Cl)cc1`, the Potency entry in assay [1], in assay [2] and in assay [4] was “inactive” in each case. Moreover, the activity (max response) in [3] is 4.85%.

Regarding `CCN1CCN(c2cc3c(cc2F)c(=O)c(C(=O)O)cn3C2CC2)CC1`, the Potency result in assay [1], in assay [2] and in [4] was “inactive” each time. Moreover, in assay [3], the activity (max response) was 2.41%.

On to `CCOc1ccccc1OCC1CNCCO1` (centres undefined), for which the Potency entry in [1], in assay [2] and in assay [4] was “inactive” throughout. For the same molecule, the activity (max response) in assay [3] was -0.481%.

As to `CC(=O)O[C@H]1C[C@@H]2CC[C@@H]3[C@H](CC[C@@]4(C)[C@H]3C[C@H]([N+]3(C)CCCCC3)[C@@H]4OC(C)=O)[C@@]2(C)C[C@@H]1N1CCCCC1`, the Potency entry in assay [1], in assay [2] and in assay [4] was “inactive” each time.

Turning to `C[N+]12CCC(CC1)C(OC(=O)C(O)(c1ccccc1)c1ccccc1)C2` (centres undefined), the Potency entry in [1] and in [4] was “inactive” throughout. Besides, in assay [3], the activity (max response) is -2.73%.

With `C[C@H]1O[C@H](O[C@H]2[C@H](O)[C@@H](O)[C@@H](O[C@H]3[C@H](O)[C@@H](O)[C@H](O)O[C@@H]3CO)O[C@@H]2CO)[C@H](O)[C@@H](O)[C@@H]1N[C@H]1C=C(CO)[C@@H](O)[C@H](O)[C@H]1O`, the Potency result in assay [1] and in [4] was “inactive” in each case. In assay [3], the activity (max response) was -2.85%.

Consider `Cc1c(N(C)CS(=O)(=O)O)c(=O)n(-c2ccccc2)n1C`, for which the Potency entry in assay [1] and in [4] was “inactive” in each case. In addition, the activity (max response) in assay [3] was 3.83%.

`CC(CN(C)C)C(C)(O)Cc1ccc(Cl)cc1` (centres undefined): the Potency result in assay [1] and in [4] was “inactive” each time. For the same molecule, in [3], the activity (max response) is 6.59%.

Consider `CN(C)CCCO[C@@H]1[C@H]2OC(C)(C)O[C@H]2O[C@@H]1C(O)CO` (some centres undefined), for which the Potency result in assay [1] and in [4] was “inactive” in each case. In addition, in assay [3], the activity (max response) was 7.54%.

On to `O=C(CCCCC(=O)Nc1c(I)cc(I)c(C(=O)O)c1I)Nc1c(I)cc(I)c(C(=O)O)c1I`, for which the Potency entry in assay [1] and in [4] was “inactive” in each case. The activity (max response) in assay [3] is 10.3%.

Regarding `CCCCCCCCCCCCCCCC(=O)OC(C)C`, the Potency result in assay [1] and in assay [4] was “inactive” each time. Also, in assay [3], the activity (max response) was 6.75%.

Regarding `CO/N=C(\C(=O)N[C@@H]1C(=O)N2C(C(=O)O)=C(CSc3nc(=O)c(O)nn3C)CS[C@H]12)c1csc(N)n1`, the Potency entry in assay [1] and in assay [4] was “inactive” throughout. Moreover, the activity (max response) in [3] was 16.1%.

In the case of `COc1ccc(-c2cc(C(F)F)nn2-c2ccc(S(N)(=O)=O)cc2)cc1F`, the Potency entry in assay [1] and in [4] was “inactive” in each case. Also, in assay [3], the activity (max response) is -7.1%.

Take `CCOC(N)=O`: the Potency result in assay [1] and in assay [4] was “inactive” throughout. Besides, in assay [3], the activity (max response) is 11.5%.

For the molecule `O=C(Nc1cccnc1)c1cc(-c2ccnc(F)c2)ccc1OCc1ccccc1`, the Potency result in [1] and in assay [4] was “inactive” throughout. In addition, the activity (max response) in assay [3] is 13.4%.

With `O=C(O)CCc1nc2ccccc2[nH]1`, the Potency result in assay [1] and in assay [4] was “inactive” each time. The activity (max response) in [3] was 0.871%.

As to `CC(C)C(=O)Nc1cccc(C(F)(F)F)c1`, the Potency entry in assay [1] and in [4] was “inactive” each time. In assay [3], the activity (max response) is 14.2%.

Take `Cn1c(=O)c2c(ncn2CC(=O)O)n(C)c1=O`: the Potency entry in [1] and in assay [4] was “inactive” throughout. In addition, the activity (max response) in [3] is 9.83%.

For the molecule `CC1CC(OC(=O)C(O)c2ccccc2)CC(C)(C)N1C` (centres undefined), the Potency result in assay [1] and in assay [4] was “inactive” each time. Besides, the activity (max response) in assay [3] is 2.77%.

For the molecule `Cc1ccc(C(C)C)c(O)c1`, the Potency result in assay [1] and in assay [4] was “inactive” throughout. The activity (max response) in assay [3] was 10.4%.

Turning to `NCCNC(=O)c1ccc(Cl)cn1`, the Potency result in assay [1] and in assay [4] was “inactive” each time. Besides, the activity (max response) in assay [3] is -2.26%.

Regarding `CC(C)(C)NCC(O)COc1ccc(NC(=O)NC2CCCCC2)cc1` (centres undefined), the Potency result in assay [1] and in assay [4] was “inactive” throughout. Besides, the activity (max response) in [3] is 5.25%.

Regarding `Nc1ncnc(Nc2ccccc2)n1`, the Potency result in [1] and in assay [4] was “inactive” throughout. In assay [3], the activity (max response) is 3.3%.

Take `Oc1cn2c(n1)Nc1ccc(Cl)c(Cl)c1C2`: the Potency entry in assay [1] and in [4] was “inactive” each time. For the same molecule, the activity (max response) in [3] is 11.3%.

`N[C@H]1C(O)O[C@H](CO)[C@@H](O)[C@@H]1O` (some centres undefined): the Potency result in assay [1] and in assay [4] was “inactive” in each case. The activity (max response) in assay [3] is -3.76%.

`Cl/C(=C\n1cncn1)c1ccc(Cl)cc1Cl`: the Potency result in assay [1] and in [4] was “inactive” throughout. Besides, the activity (max response) in assay [3] is 2.66%.

In the case of `Nc1ccncc1N`, the Potency result in [1] and in assay [4] was “inactive” throughout. For the same molecule, in assay [3], the activity (max response) was -0.994%.

Regarding `CCN1CCC[C@H]1CNC(=O)c1c(O)c(Cl)cc(Cl)c1OC`, the Potency result in assay [1] and in assay [4] was “inactive” in each case. The activity (max response) in assay [3] was 8.2%.

Consider `Nc1ccn([C@@H]2O[C@H](CO)[C@@H](O)C2(F)F)c(=O)n1`, for which the Potency entry in [1] is “inactive”. Moreover, the activity (max response) in assay [3] is -35% and -42.2%. Further, in assay [4], the Potency is 2.06 µM (active) and 794 nM (active).
